CD40 NFkB inh: CD40 pathway inhibition in BL2 cells; BL2 NF-kB luciferase reporter, CD40L-induced, 4 h; AID 1053188; inhibition, % at 10 µM; 83,000 compounds, 0.94% hits;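 active means mean inhibition of at least 50% with a set share of replicates also reaching that level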;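 further: 0% = neutral control wells and 100% = IKK inhibitor VII at 50 µM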
Active calls of the source: *; [ ] = another dose, or the depositor's remark. The sample as a whole holds a higher share of hits than the screen did.

SMILES	CD40 NFkB inh
CCCNC(=O)C1(C)CCCN(Cc2ccc(C(=O)OCC)o2)C1 (stereo not given)	5
c1ccc(-c2noc(-c3ccco3)n2)nc1	-71
N#C[C@@H]1[C@@H](c2ccc(C#Cc3cccnc3)cc2)[C@@H](CO)N1C(=O)C1CCC1	8[25 µM]
CC(=NNC(=S)N1CCC1)c1ccccn1	97*
O=C1OC(OC(=O)c2cccnc2Nc2cccc(C(F)(F)F)c2)c2ccccc21 (stereo not given)	85*[25 µM]
CO[C@H]1CN(C)C(=O)c2cc(NC(=O)c3nc4ccccc4s3)ccc2OC[C@@H](C)N(Cc2cccnc2)C[C@H]1C	12
CN(C)c1ccc(S(=O)(=O)N2CCC(Cc3ccccc3)CC2)cn1	2
COc1cccc2c1C(=O)c1c(O)c3c(c(O)c1C2=O)C[C@@](O)(C(C)=O)C[C@@H]3OC1CC(N)C(O)C(C)O1 (stereo not given in full)	87*[25 µM]
C[C@@H]1CN([C@@H](C)CO)C(=O)CCCn2nncc2CO[C@@H]1CN(C)Cc1cccc2c1OCCCO2	-2[25 µM]
Cc1cc(-c2nc3ccccc3s2)ccc1N	56*
c1ccc(N=Nc2ccc(C3=NCCO3)cc2)cc1	14
CN1c2ccc(-c3ccc(F)cc3)cc2[C@@H]2[C@@H](CCN2C(=O)c2cccc(F)c2)[C@@H]1CO	9
C=C1C(=O)OC2C=C(CO)C3OC3C3OC3(C)CC(OC(=O)/C(=C/C)COC(C)=O)C12 (stereo not given)	101*
O=C(Oc1ccccc1C(=O)Oc1ccccc1)c1cccnc1	-10
COc1ccc(C2C(=O)c3ccccc3C2=O)cc1	-9
Cn1cc(/C=C/C(=O)c2ccccc2)c2ccccc21	33*
CCCNC(=O)N1[C@H](C#N)[C@@H](c2ccc(-c3ccccc3F)cc2)[C@H]1CO	9[25 µM]
COc1ccccc1C(=O)Nc1ccc2c(c1)C(=O)N(C)[C@H]1CC[C@H](CC(=O)Nc3cc(F)ccc3F)O[C@@H]1CO2	30[25 µM]
CCS(=O)(=O)c1c([N+](=O)[O-])ncn1C	95*
COc1cc(/C=C/c2ccc(OC)cc2OC)cc(OC)c1	-22[25 µM]
C[C@H](CO)N1C[C@H](C)[C@H](CN(C)Cc2ccc(C(=O)Nc3ccccc3N)cc2)Oc2c(NS(=O)(=O)c3ccc(Cl)cc3)cccc2C1=O	-33[25 µM]
CC(=O)N(C[C@@H]1N[C@@H](CO)[C@H]1c1ccc(-c2ccccc2)cc1)C(C)C	3[25 µM]
COc1ccc2[nH]c(=O)c(CN(C(=O)c3cccnc3)c3ccccc3)cc2c1	-7
CN1C(=O)c2cc(NS(=O)(=O)c3ccccc3F)ccc2OC[C@H]2O[C@@H](CC(=O)NC3Cc4ccccc4C3)CC[C@@H]21	10[25 µM]
COC(=O)c1nn(-c2ccccc2)c(-c2ccccc2)c1C(=O)c1ccccc1	7
SMILES	CD40 NFkB inh
O=C(C[C@H]1C[C@H]2c3cc(NS(=O)(=O)c4ccccc4)ccc3O[C@H]2[C@@H](CO)O1)NC1CCCCC1	-1
CCCN(C)C[C@@H]1OCc2cnnn2CCCC(=O)N([C@@H](C)CO)C[C@@H]1C	-4[25 µM]
CCOC(=O)N=S(N)(=O)c1ccccc1 (stereo not given)	4
Nc1ccn(C2OC(COC(=O)C34CC5CC(CC(C5)C3)C4)C(O)C2O)c(=O)n1 (stereo not given)	-7
Cc1cnc(C(=O)OC(C)C(=O)Nc2ccc(Cl)cn2)cn1 (stereo not given)	7
O=C(CN1CCCCCC1)N1c2ccccc2C=Cc2ccccc21	25
N#C[C@H]1[C@@H](c2ccc(C#Cc3ccccc3F)cc2)[C@@H](CO)N1C(=O)C1CCCCC1	29
c1cc2c(cc1C1=Nn3c(nnc3C3CCCCC3)SC1)OCO2	8
NC1=C(Cl)C(=O)c2ccc(S(N)(=O)=O)cc2C1=O	60*
O=C(Nc1cccc(N2C(=O)C=CC2=O)c1)c1cccs1	99*
NC(c1csc(NC(=O)Nc2cccc(Cl)c2)n1)c1ccccc1Cl (stereo not given)	59*
C[C@H](CO)N1C[C@H](C)[C@@H](CN(C)C(=O)Nc2ccc(-c3ccccc3)cc2)OCc2ccccc2-c2c(n(C)c3ccccc23)C1=O	-8
COC(=O)Cn1cnc2sc3c(c2c1=O)CCCC3	3
CSc1nn(CCC#N)c(=O)[nH]c1=O	4
COc1cccc(-c2ccc3c(c2)[C@H]2[C@H](CCN2S(=O)(=O)c2ccccc2F)[C@H](CO)N3)c1	2[25 µM]
O=C(c1cc2ccccc2s1)N1CCOCC1	-7
CCC(=O)N1[C@H](CN(C)C(=O)c2cccc(F)c2)[C@@H](c2ccccc2)[C@@H]1CO	-24
CC(=NNC(=S)N1CC2CCC(CC2)C1)c1cccc(C)n1	-20
CN(CCOc1ccccc1)S(=O)(=O)c1ccc2oc3ccccc3c2c1	1
COc1cc(C(=O)CCN2CCC(c3ccccc3)C2)cc(OC)c1OC (stereo not given)	45*
COc1ccc(S(=O)(=O)N2CCN(Cc3cc(=O)n4ccccc4n3)CC2)cc1	-2
O=C(Nc1ncn[nH]1)c1ccc(Cl)c(Cl)c1	5
Cc1nnc(N2CCOCC2)c2nn(-c3ccccc3)c(C)c12	4
C[C@H]1CN(C)C(=O)Cc2ccccc2O[C@@H]1CN(C)C(=O)OC(C)(C)C	11
CN(C)c1ccc(NC(=O)c2ccc3c(c2)nnn3C)cc1	-58
CCNC(=O)[C@H]1[C@H](CO)[C@H]2Cn3c(ccc(-c4cccc(OC)c4)c3=O)[C@H]2N1C(=O)NC(C)C	0[25 µM]
O=C(Nc1ccc(C(F)(F)F)cc1)N1C[C@@H]2N[C@H](C1)C2c1ccc(-c2cccc(F)c2)cc1 (stereo not given in full)	70*
CC=Cc1ccc2n(c1=O)C[C@H]1[C@H](CO)[C@@H](C(=O)NCCc3cn(C)cn3)N(C(=O)C3CC3)[C@@H]21 (mixture of isomers)	6[25 µM]
CC(C)Cc1ccc(CN2CCCC(NC(=O)CCN3CCCCC3=O)C2)cc1 (stereo not given)	3
